Several values for one entry are separate records, joined by “and”; a condition that tells them apart may be missing. Equal values may be shown once. Records with an inconclusive call do not appear. A call without a number means that no potency is given here. Some structures have more than one record in an assay (separate samples or runs), and their calls can disagree. Activity calls are given as the source filed them. Calls come from the whole dose curve; as a rule, active = well fitted curve in the direction sought with a large enough effect in the repeat runs; inconclusive = weak or mixed curves; inactive = no such curve, though single readings can be large; an effect the other way counts as inactive or inconclusive.
Biological target: Cytochrome P450 1A2 (Homo sapiens) (UniProt P05177)
Test: Cytochrome P450 Family 1 Subfamily A Member 2 (CYP1A2) small molecule antagonists: luciferase reporter qHTS assay (AID 1671199); note: potency is the fitted concentration of half-maximal effect
Details: P450-Glo CYP1A2 enzyme, luciferin luminescence, 1 h; series mostly up to 115 µM; activity change, negative = inhibition: at the top concentration
In short: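 Enzymatic CYP1A2 assay, human, luminescent: 10 min compound–enzyme–substrate preincubation, 1 h NADPH-dependent turnover, 20 min detection step, room temperature throughout. Reduced light indicates lower CYP1A2 activity.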
Note: nearly all actives have a fitted effect of over 50% in size.

Sequence of Cytochrome P450 1A2 (Homo sapiens) (P05177 whole entry, looked up): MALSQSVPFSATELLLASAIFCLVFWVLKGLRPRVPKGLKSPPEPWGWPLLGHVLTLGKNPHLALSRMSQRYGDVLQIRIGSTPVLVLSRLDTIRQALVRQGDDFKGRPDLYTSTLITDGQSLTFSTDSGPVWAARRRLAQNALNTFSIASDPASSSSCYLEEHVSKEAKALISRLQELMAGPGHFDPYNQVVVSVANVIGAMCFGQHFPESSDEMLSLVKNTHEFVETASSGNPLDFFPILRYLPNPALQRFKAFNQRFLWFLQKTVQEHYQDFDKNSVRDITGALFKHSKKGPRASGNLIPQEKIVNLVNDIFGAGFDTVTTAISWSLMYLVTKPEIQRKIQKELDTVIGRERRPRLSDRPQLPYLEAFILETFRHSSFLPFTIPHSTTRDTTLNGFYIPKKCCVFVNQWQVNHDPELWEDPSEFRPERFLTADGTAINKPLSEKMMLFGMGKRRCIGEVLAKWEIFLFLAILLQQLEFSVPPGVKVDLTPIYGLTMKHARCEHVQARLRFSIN

Row | Structure (SMILES) | Potency | activity change, negative = inhibition
1 | CC1=C(/C=C/C(C)=C/C=C/C(C)=C/CO)C(C)(C)CCC1 | 20.3 µM (active) | 
2 | COCC(C)O (stereo not given) |  | -13.8% (inactive)
3 | c1ccc2ccccc2c1 | 70.7 µM (active) and inactive | 
4 | C=C(C)C(=O)OCCCCCCCCCCCC | inactive | 
5 | CCCCOCCOCCOC(=O)CCCCC(=O)OCCOCCOCCCC |  | -25.8% (inactive)
6 | CCc1ccc(O)cc1 |  | -20.7% (inactive)
7 | CCCCCCCCCCCCN | 16 µM (active) and 2.83 µM (active) and 9.08 µM (active) | 
8 | CN(CCOc1ccc(CC2SC(=O)NC2=O)cc1)c1ccccn1 (stereo not given) |  | 3.95% [at 53 µM] (inactive)
9 | C=C(C)C(=O)OCCC[Si](OC)(OC)OC |  | -26.4% (inactive)
10 | CCCCCCCCCCC=CC1CC(=O)OC1=O (stereo not given) |  | -5.68% (inactive)
11 | CC[Si](OC(C)=O)(OC(C)=O)OC(C)=O |  | -13.6% (inactive)

Biological target: Voltage-gated inwardly rectifying potassium channel KCNH2 (Homo sapiens) (UniProt Q12809)
Test: Human Ether-a-go-go-Related Gene (hERG) channel small molecule antagonists: fluorescence cell-based qHTS assay (AID 1671200);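 note: hERG-expressing U2OS cells given a thallium stimulus after FluxOR II dye loading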
Details: hERG-U2OS cells, FluxOR thallium flux fluorescence; series mostly up to 76.8 µM; activity change, negative = inhibition: at the top concentration
In short: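 Quantitative HTS in hERG-U2OS cells: thallium entry through the channel reports activity, read as continuous 480/540 nm fluorescence over 2 min after stimulus addition.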

Sequence of Voltage-gated inwardly rectifying potassium channel KCNH2 (Homo sapiens) (Q12809 whole entry, looked up): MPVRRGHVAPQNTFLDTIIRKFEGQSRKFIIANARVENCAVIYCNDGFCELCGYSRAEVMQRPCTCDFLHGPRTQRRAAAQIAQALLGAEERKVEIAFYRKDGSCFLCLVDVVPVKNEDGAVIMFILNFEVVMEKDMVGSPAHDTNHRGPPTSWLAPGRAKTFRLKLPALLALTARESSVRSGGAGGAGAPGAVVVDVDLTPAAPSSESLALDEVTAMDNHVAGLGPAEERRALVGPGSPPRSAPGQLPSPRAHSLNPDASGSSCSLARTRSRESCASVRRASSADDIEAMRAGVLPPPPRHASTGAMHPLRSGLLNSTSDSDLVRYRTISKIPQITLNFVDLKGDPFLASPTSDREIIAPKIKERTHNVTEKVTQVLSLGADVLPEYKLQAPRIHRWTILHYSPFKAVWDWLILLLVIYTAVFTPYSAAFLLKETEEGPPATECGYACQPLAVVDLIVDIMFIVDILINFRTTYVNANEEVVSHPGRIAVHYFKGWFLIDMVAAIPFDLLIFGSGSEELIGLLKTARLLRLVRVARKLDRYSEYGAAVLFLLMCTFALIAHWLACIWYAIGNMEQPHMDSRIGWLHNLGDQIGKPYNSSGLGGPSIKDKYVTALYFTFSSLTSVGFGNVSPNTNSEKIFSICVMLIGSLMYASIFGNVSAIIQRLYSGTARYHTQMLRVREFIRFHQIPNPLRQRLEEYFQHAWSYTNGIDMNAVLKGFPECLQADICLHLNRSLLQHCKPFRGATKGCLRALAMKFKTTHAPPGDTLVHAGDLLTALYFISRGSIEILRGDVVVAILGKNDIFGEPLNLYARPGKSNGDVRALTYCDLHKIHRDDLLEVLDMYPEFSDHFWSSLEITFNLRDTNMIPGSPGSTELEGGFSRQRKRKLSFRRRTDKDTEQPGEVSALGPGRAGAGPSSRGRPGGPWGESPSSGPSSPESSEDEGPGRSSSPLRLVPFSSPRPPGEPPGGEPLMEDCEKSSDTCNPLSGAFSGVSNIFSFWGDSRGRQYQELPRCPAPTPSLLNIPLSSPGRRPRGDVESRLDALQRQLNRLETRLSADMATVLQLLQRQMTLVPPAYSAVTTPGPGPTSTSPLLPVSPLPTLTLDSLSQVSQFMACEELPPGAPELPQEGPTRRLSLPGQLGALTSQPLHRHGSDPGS

Row | Structure (SMILES) | Potency
12 | OCC1CCCO1 (stereo not given) | inactive
13 | C=C1C2CCC(C2)C1(C)C (stereo not given) | inactive
14 | CC(=O)Nc1ccc(C(=O)O)cc1 | inactive
15 | CC1Cc2ccccc2N1NC(=O)c1ccc(Cl)c(S(N)(=O)=O)c1 (stereo not given) | inactive
16 | Oc1ccc(OCc2ccccc2)cc1 | inactive
17 | O=C1N=C(O)CN1/N=C/c1ccc(-c2ccc([N+](=O)[O-])cc2)o1 | inactive
18 | OCCOCCOCCOCCO | inactive
19 | O=C(O)c1cc(-c2ccccc2)nc2ccccc12 | inactive
20 | Cc1ccc(N)c(S(=O)(=O)O)c1 | inactive
21 | CC1COc2ccccc2N1C(=O)C(Cl)Cl (stereo not given) | inactive
22 | COC(=O)Nc1nc2ccc(Sc3ccccc3)cc2[nH]1 | inactive
23 | CCOC(=O)C1OC1c1ccccc1 (stereo not given) | inactive
24 | COC(=O)c1ccc(C(=O)OC)cc1 | inactive
25 | COCC(C)O (stereo not given) | inactive
